# Measured values published in PubChem BioAssay AID651820 (National Center for Advancing Translational Sciences (NCATS), 2012).
# Hit rate of the full screen: of about 340,000 compounds, about 12,000 (3.5%) were called active. A call without a number means that no potency is given here. Inconclusive results (about 18%) are left out. The sample as a whole holds a higher share of actives than the screen did. Values without a mark were called inactive. Calls follow the shape of the dose curve; as a rule, active = well fitted inhibition curve with a large enough effect; inconclusive = small, poorly fitted or top-dose-only effect, or another doubt; inactive = no such curve, though single readings can be large or run the other way.
# Assay: qHTS Assay for Inhibitors of Hepatitis C Virus (HCV)
# Conditions: Huh7.5.1 HCVcc-Cre infection, luciferase reporter, 44 h; series mostly up to 41.8 µM
# How it was run: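 Infectious HCV cell culture screen: compound-treated cells (1,000/well, pre-plated 4 h) are infected with HCVcc-Cre at roughly 0.5 moi and grown 44 h. Infection is quantified by luciferase signal after 15 min substrate incubation at room temperature.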
# Potency is read from the fitted curve at half-maximal effect.
SMILES,Potency,"activity change, negative = inhibition"
CCC1(C)Cc2c(sc3nnn(CC(=O)Nc4ccc(Cl)cc4)c(=O)c23)CO1 (configuration not stated),11.2 µM (active),
CCOC(=O)C1=C(C)Nc2sc(C(=O)c3ccc(Br)cc3)c(N)c2C1c1ccc(C(=O)OC)cc1 (configuration not stated),8.91 µM (active),
CC1CCCCC1NC(=O)Cn1cnc2c1c(=O)n(C)c(=O)n2C (configuration not stated),inactive,
c1ccc(CCc2ccccn2)cc1,inactive,
Cc1cc(C)n2nc(C(=O)OCC(=O)N(C)CC(=O)Nc3ccc(F)cc3)nc2n1,inactive,
Cc1ccc(S(=O)(=O)Nc2nc(CN3CCOCC3)nc3sc(C)c(C)c23)cc1,inactive,
Cc1cccc(NC(=O)c2ccc(COc3ccccc3[N+](=O)[O-])o2)n1,25.1 µM (active),
Cn1c(N)c(C(=O)COC(=O)c2cccc(S(=O)(=O)N3CCOCC3)c2)c(=O)n(C)c1=O,inactive,
CCOC(=O)C1CCCN(C(=O)CSc2nnc3nc(C)cc(C)n23)C1 (configuration not stated),inactive,
CN(C(=O)COC(=O)Cc1ccccc1[N+](=O)[O-])C1CCS(=O)(=O)C1 (configuration not stated),inactive,
N#Cc1c(/N=C/N2CCCC2)oc(-c2ccccc2)c1-c1ccccc1,14.1 µM (active),
Cc1ccc(Cn2c(C)c3cnn(CC(=O)NCCN4CCOCC4)c(=O)c3c2C)cc1,inactive,
CCN(C(=O)COC(=O)CCC(=O)c1cccs1)C1CCCCC1,inactive,
O=C(NC1CCCCC1)c1cc([N+](=O)[O-])ccc1N1CCOCC1,inactive,
COc1ccc(CNc2ncnc3ccccc23)cc1,3.16 µM (active),
Cc1ccsc1C(=O)NC1CCCCC1C (configuration not stated),inactive,
CCN1CCN(c2c(Cl)cccc2NC(=O)c2ccc(Br)o2)CC1,inactive,
COc1cccc(COC(=O)C2CCN(S(=O)(=O)c3cccs3)CC2)c1OC,inactive,
CCOc1ccc(C(=O)NC2CCN(C(=O)Nc3ccccc3OC)CC2)cc1,inactive,
Cc1cccc(-n2ncc3c(=O)[nH]c(SCC(=O)Nc4cc(C)on4)nc32)c1,inactive,
NS(=O)(=O)c1cccnc1Nc1cccc(Cl)c1,inactive,
O=c1oc2ccccc2c(=O)c2ccccc12,inactive,
O=C(NC1CCCCC1)c1ccc2c(=O)n(CC3CCCO3)c(=O)[nH]c2c1 (configuration not stated),inactive,
CCOc1cc(NC(=O)c2ccco2)c(OCC)cc1NC(=O)COc1ccccc1,inactive,
Cc1cccc(NC(=S)N2CCC(C(=O)c3ccc(F)cc3)CC2)c1,inactive,
Cc1ccc(NC(=O)c2cc3ccccc3o2)cc1,inactive,

SMILES,Potency,"activity change, negative = inhibition"
Cn1c(=O)[nH]c(=O)c2c1nc(N1CCN(CCO)CC1)n2CCSc1nc2ccccc2s1,inactive,
Cc1ccc(N(CC(=O)Nc2cccc(N(C)S(C)(=O)=O)c2)S(C)(=O)=O)cc1,inactive,
COc1ccccc1NC1=NC2(CCCC2)N=C(N)N1,inactive,
COc1ccc2oc(N)nc2c1,inactive,
Cc1cc(OCc2cc(C(=O)NCc3cc(C(C)C)no3)no2)cc(C)c1Cl,inactive,
COc1ccc(NC(=O)CCCNC(=O)Cn2cnc3sc4c(c3c2=O)CCCC4)cc1OC,inactive,
CCOC(=O)N(Cc1ccccc1)C1CC1,inactive,
CC1CCN(c2nc3c(c(=O)[nH]c(=O)n3C)n2CCCc2ccccc2)CC1,inactive,
COc1ccc(C(=NN)c2ccc(OC)cc2)cc1,inactive,
O=C(OCC(=O)N1CCCCC1)c1ccc(OC(F)(F)F)cc1,inactive,
O=C(CNC(=O)c1n[nH]c2ccccc12)Nc1cc(Cl)ccc1Cl,inactive,
CCCCN(C(=O)C(CCSC)N1C(=O)c2ccccc2C1=O)c1c(N)n(CCC)c(=O)[nH]c1=O (configuration not stated),inactive,
COc1cc(C(=O)NC2CCN(C)CC2)ccc1Nc1ncc2c(n1)N(C1CCC(O)CC1)CCC(=O)N2C (configuration not stated),inactive,
CCOC(=O)C1CCN(C(=O)c2cccc(S(=O)(=O)N(CC)c3ccccc3)c2)CC1,inactive,
Cc1ccc(NS(=O)(=O)c2ccc3c(c2)n(C)c(=O)c(=O)n3C)c(C)c1,inactive,
CSc1nc(C)cc(SC(C(C)=O)C(=O)Nc2ccccc2)n1 (configuration not stated),inactive,
Cc1ccc(C)c(OCC(=O)N2CCN(C(=O)c3ccco3)CC2)c1,inactive,
Cc1cc2nc(C(F)(F)F)cc(-c3cccs3)n2n1,inactive,
CN(c1cccc(NC(=O)Nc2ccc(Cl)cc2)c1)S(C)(=O)=O,10 µM (active),
O=C(c1ccc2nc(N3CCOCC3)sc2c1)N1CCN(c2ccc(Cl)cc2)CC1,inactive,
O=C(CSc1nc(-c2ccccc2)cs1)Nc1cccc([N+](=O)[O-])c1,11.2 µM (active),
Cc1cc(C(=O)OCC(=O)N2C(C)CCCC2C)c2ccccc2n1 (configuration not stated),inactive,
CCc1cccc(NC(=O)COC(=O)c2cc(=O)c3ccccc3o2)c1,inactive,
C[C@@H]1C[C@@H]2O[C@H]2/C=C\C=C\C(=O)Cc2c(Cl)c(O)cc(O)c2C(=O)O1,3.16 µM (active),
COc1ccc(OC)c(NC(=O)c2ccc3c(c2)C(=O)N(c2ccc(OC(C)=O)cc2)C3=O)c1,inactive,
COc1ccc(CC(=O)N/N=C(\C)c2ccccn2)cc1,inactive,

SMILES,Potency,"activity change, negative = inhibition"
CCCN(CC1CC1)C(=O)COC(=O)c1ccc(C)cc1O,inactive,
Cn1c(-c2ccc(F)cc2)cc2onc(-c3ccccc3Cl)c2c1=O,inactive,
Cc1ccc(OCCNC(=O)CNC(=O)c2ccc(C)c(C)c2)cc1,inactive,
COc1cc2c(cc1CNC[C@H]1O[C@@H](n3cnc(C(N)=O)n3)[C@H](O)[C@@H]1O)OCO2,inactive,
CC(CC(=O)Nc1cc(C(F)(F)F)ccc1Cl)c1ccccc1 (configuration not stated),inactive,
COc1ccc(S(=O)(=O)N2CCCCC2)cc1NC(=O)c1cc([N+](=O)[O-])ccc1N1CCOCC1,7.94 µM (active),
Cc1ccc(SCC(=O)c2cc(C)c(OC(=S)N(C)C)c(C)c2)cc1,11.2 µM (active),
CC1(C)N=C(N)NC(Nc2ccc(Cl)cc2)=N1,inactive,
NS(=O)(=O)c1ccc(CNC(=S)NC(=O)c2ccco2)cc1,inactive,
O=C(Nc1cc(Cl)ccc1N1CCOCC1)c1ccc(N2CCCC2=O)cc1,35.5 µM (active),
O=c1[nH]c(N2CCOCC2)nc2ccccc12,inactive,
c1ccc2c(CNn3cnnc3)cccc2c1,inactive,
c1ccc(C(=NNc2nc3ccccc3s2)c2ccccn2)cc1,1.58 µM (active),
CC(C)(C)c1cc(C(=O)N/N=C/c2ccc([N+](=O)[O-])s2)n[nH]1,25.1 µM (active),
CCCOc1ccc(-c2nc(N)n[nH]2)cc1,inactive,
CCCCNC(=O)CSc1nccn1Cc1ccccc1,inactive,
COc1ccc(S(=O)(=O)NCCOc2ccccc2)cc1F,inactive,
CC(C)OC(=O)c1ccc(NCc2cc(O)ccc2O)cc1Cl,6.31 µM (active),
O=C(NCC1CCCCC1)c1cc(S(=O)(=O)N2CCCCC2)ccc1N1CCOCC1,inactive,
COc1cccc(CNC(C)C(=O)Nc2ccc(S(=O)(=O)N3CCCC3)cc2)c1 (configuration not stated),inactive,
Cc1ccc(NC(=O)CCC(=O)N2CCC(c3ccccc3)=N2)cc1S(=O)(=O)N1CCCCC1,inactive,
CC(=O)c1ccc(S(=O)(=O)Nc2ccc(-c3ccc4nncn4n3)cc2)cc1,inactive,
Cc1cc(C)c(-c2c(O)c3ccccc3n(C)c2=O)c(C)c1,11.2 µM (active),
CCOc1ccc(CNC(=O)C2CCCN(c3nnc(C)c4c(C)n(-c5ccccc5)nc34)C2)cc1 (configuration not stated),inactive,
Cc1sc2nc(CSCC(=O)NC3CCCCC3)[nH]c(=O)c2c1C,inactive,
COC(=O)CCCCCN1C(=O)NC(c2ccc(-c3ccccc3)cc2)C(C(=O)OCc2ccccc2)=C1C (configuration not stated),,4.51% [at 8.37 µM]

SMILES,Potency,"activity change, negative = inhibition"
CC(C(=O)Nc1ccc(S(=O)(=O)N2CCCC2)cc1)N(C)Cc1ccc(F)cc1 (configuration not stated),inactive,
CCCn1cc(SCC(N)=O)c2ccccc21,inactive,
CCN1C(=O)/C(=C\N2CCN(c3cccc(Cl)c3)CC2)SC1=S,inactive,
COc1ccc(/C=C/C(=O)OCC(=O)NC2CCCCCC2)cc1OC,inactive,
CCOC(=O)N1CCN(C(=O)COC(=O)c2cccc(S(C)(=O)=O)c2)CC1,inactive,
O=C(O)c1cc(S(=O)(=O)Nc2ccc3cn[nH]c3c2)ccc1Br,inactive,
O=C(/C=C/NNC(=O)c1cccc(Br)c1)c1ccccc1,10 µM (active),
Cc1cccc(NC(=O)c2cccc(S(=O)(=O)N3CCCC3)c2)n1,inactive,
CCN1CC(CN(C)Cc2nc(-c3ccc(Cl)cc3)no2)CC1=O (configuration not stated),11.2 µM (active),
O=C(Nc1ccc2sc3ccccc3c(=O)c2c1)c1ccccc1Cl,3.55 µM (active),
O=C(/C=C/c1cccc([N+](=O)[O-])c1)OCC(=O)N1CCOCC1,inactive,
O=C(Nc1ccc(NC(=O)c2ccccc2F)cc1)c1ccccc1F,inactive,
COc1ccc(C(=O)OCC(=O)Nc2ccc3[nH]c(=O)[nH]c3c2)c(OC)c1OC,inactive,
OCCCNc1nc(-c2ccccc2)c2cc(Cl)ccc2n1,inactive,
C=CCOC(=O)N1CCC2CC1c1cc(-c3ccc(OC)cc3)ccc12 (configuration not stated),,2.52% [at 8.37 µM]
CC(C)C[C@H]1CN([C@@H](CC(C)C)CN2CCC[C@@H]2CN2C(=O)C(=O)NC[C@@H]2Cc2ccccc2)C(=O)C(=O)N1CCc1ccccc1,inactive,
O=C(CSC1=NS(=O)(=O)c2cc(F)ccc2N1)Nc1ccccc1F,inactive,
O=C(NCCN1CCOCC1)c1ccc2c(c1)N(Cc1ccc(Cl)cc1)CCS2,inactive,
O=c1[nH]c(CCl)nc2cc(-c3ccc(Cl)cc3)sc12,6.31 µM (active),
Cc1csc(SCC(=O)N(c2ccccc2)C(C)C)n1,inactive,
Cc1nc(N)sc1-c1ccccc1,inactive,
COc1ccc(C(=O)O)cc1S(=O)(=O)NC1CCN(Cc2ccccc2)CC1,inactive,
CN(C)S(=O)(=O)c1ccc(N2CCCC2)c(C(=O)Nc2ccc(Br)cc2F)c1,inactive,
Cc1c(C(=O)OCC(=O)N(CCC#N)c2ccccc2)oc2c1ccc1ccccc12,8.91 µM (active),
